From PubChem BioAssay (EPA / NIEHS) come the findings set out here.

Read-out in test [1]: Macrophage colony-stimulating factor (MCSF), CSF1 (gene 1435)
The test can be described thus: BSK_hDFCGF_MCSF: BioMAP Diversity Plus: hDFCGF Assay for Macrophage colony-stimulating factor (MCSF) Biomarker Activity (AID 2283060). Conditions: primary human foreskin fibroblasts; actives raise or lower the signal. The method in brief:
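fibroblasts (human foreskin, primary), 24 h post-dose; M-CSF by ELISA; bidirectional fit, DMSO = baseline.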

Test [2] is described as follows: BSK_hDFCGF_SRB: Viability Assessment in the BioMAP Diversity Plus: hDFCGF Assay (AID 2283061).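 Note: cells exposed to compound for 24 h before the read.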 Conditions: primary human foreskin fibroblasts. The essentials: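 SRB-based viability read on primary human skin fibroblasts at 24 h: TCA fixation, 0.1% dye, 560 nm. Gain or loss of signal is fitted against the DMSO negative control.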
Read-out in test [3]: TIMP metallopeptidase inhibitor 1 (TIMP1), TIMP1 (gene 7076)
The test can be described thus: BSK_hDFCGF_TIMP1: BioMAP Diversity Plus: hDFCGF Assay for TIMP metallopeptidase inhibitor 1 (TIMP1) Biomarker Activity (AID 2283062). The note with it: primary human foreskin fibroblasts; actives raise or lower the signal. The essentials: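 Bidirectional curve fitting against DMSO baseline yielded this endpoint, based on ELISA detection of TIMP-1 in primary human foreskin fibroblasts exposed to compound for 24 h.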

Read-out in test [4]: Monokine induced gamma interferon (MIG), CXCL9 (gene 4283)
The test can be described thus: BSK_hDFCGF_MIG: BioMAP Diversity Plus: hDFCGF Assay for Monokine induced gamma interferon (MIG) Biomarker Activity (AID 2283063). The note with it: primary human foreskin fibroblasts; actives raise or lower the signal. The method in brief: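 Endpoint derived by bidirectional fitting relative to DMSO; MIG quantified via ELISA in primary human foreskin fibroblasts harvested 24 h after dosing.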

Read-out in test [5]: Matrix Metallopeptidase 1 (MMP1), MMP1 (gene 4312)
The test can be described thus: BSK_hDFCGF_MMP1: BioMAP Diversity Plus: hDFCGF Assay for Matrix Metallopeptidase 1 (MMP1) Biomarker Activity (AID 2283064). The note with it: primary human foreskin fibroblasts; actives raise or lower the signal. The method in brief: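 MMP1 levels quantified by ELISA 24 h after dosing human dermal fibroblast cultures, with parallel SRB total-protein staining for overt cytotoxicity. Data fitted in both directions against DMSO baseline.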

Read-out in test [6]: Vascular cell adhesion molecule 1 (VCAM1), VCAM1 (gene 7412)
The test can be described thus: BSK_hDFCGF_VCAM1: BioMAP Diversity Plus: hDFCGF Assay for Vascular cell adhesion molecule 1 (VCAM1) Biomarker Activity (AID 2283065).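 For AC50: VCAM-1 protein level quantified by ELISA after 24 h chemical exposure.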 The note with it: primary human foreskin fibroblasts; actives raise or lower the signal. The method in brief: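 Measured after 24 h chemical treatment of primary human skin fibroblasts, VCAM-1 was detected by ELISA and concentration-response analysed in both directions versus DMSO vehicle.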

Read-out in test [7]: Plasminogen activator inhibitor-1 (PAI1), SERPINE1 (gene 5054)
The test can be described thus: BSK_hDFCGF_PAI1: BioMAP Diversity Plus: hDFCGF Assay for Plasminogen activator inhibitor-1 (PAI1) Biomarker Activity (AID 2283066). Conditions: primary human foreskin fibroblasts; actives raise or lower the signal. The method in brief: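 PAI-1 levels in human dermal foreskin fibroblasts were quantified by ELISA 24 h after dosing, with gain or loss analysed against DMSO. Overt cytotoxicity was checked by sulforhodamine B total-protein staining in parallel cultures.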

Read-out in test [8]: Intercellular Adhesion Molecule 1 (ICAM1), ICAM1 (gene 3383)
The test can be described thus: BSK_KF3CT_ICAM1: BioMAP Diversity Plus: KF3CT Assay for Intercellular Adhesion Molecule 1 (ICAM1) Biomarker Activity (AID 2283067). Conditions: primary human keratinocytes with fibroblasts; actives raise or lower the signal. The method in brief: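 Bidirectional curve fitting against a DMSO baseline was applied to ICAM-1 ELISA signal from primary human skin co-cultures harvested 24 h after treatment, with SRB staining of parallel wells for overt cytotoxicity.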

Read-out in test [9]: Interferon-gamma inducible Protein 10 (IP10), CXCL10 (gene 3627)
The test can be described thus: BSK_KF3CT_IP10: BioMAP Diversity Plus: KF3CT Assay for Interferon-gamma inducible Protein 10 (IP10) Biomarker Activity (AID 2283068). The note with it: primary human keratinocytes with fibroblasts; actives raise or lower the signal. The method in brief: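 ELISA read-out of IP-10 after 24 h chemical dosing of human skin primary co-culture (keratinocytes, foreskin fibroblasts). Gain or loss of signal relative to DMSO, bidirectional curve fit.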

Test [10] in a line: BSK_KF3CT_SRB: Viability Assessment in the BioMAP Diversity Plus: KF3CT Assay (AID 2283069).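 Note: read 24 h after compound addition.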 The note with it: primary human keratinocytes with fibroblasts. The method in brief:
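Cytotoxicity was gauged by SRB staining (0.1% SRB, 10% TCA fixation, 560 nm) of parallel cultures at 24 h. The cells were primary human skin keratinocytes co-cultured with fibroblasts, and activity was fitted in both directions against DMSO.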

Read-out in test [11]: Interleukin-1 alpha (IL1a), IL1A (gene 3552)
The test can be described thus: BSK_KF3CT_IL1a: BioMAP Diversity Plus: KF3CT Assay for Interleukin-1 alpha (IL1a) Biomarker Activity (AID 2283070). The note with it: primary human keratinocytes with fibroblasts; actives raise or lower the signal. The essentials: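 IL-1a was detected by ELISA 24 h after chemical treatment of a co-culture of human skin keratinocytes and foreskin fibroblasts. Gain or loss of signal was fitted against the DMSO baseline.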

Read-out in test [12]: TIMP metallopeptidase inhibitor 2 (TIMP2), TIMP2 (gene 7077)
The test can be described thus: BSK_KF3CT_TIMP2: BioMAP Diversity Plus: KF3CT Assay for TIMP metallopeptidase inhibitor 2 (TIMP2) Biomarker Activity (AID 2283071). Conditions: primary human keratinocytes with fibroblasts; actives raise or lower the signal. The method in brief: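 TIMP-2 measured by ELISA at 24 h in human keratinocyte/fibroblast primary co-cultures exposed to chemicals. Both increases and decreases were fitted against DMSO. Parallel cultures were stained with SRB for total protein as an overt-cytotoxicity check.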

Read-out in test [13]: C-C motif chemokine 2 (Homo sapiens) (UniProt P13500)
As to the kind of experiment: BSK_KF3CT_MCP1: BioMAP Diversity Plus: KF3CT Assay for Monocyte Chemoattractant Protein 1 (MCP1/CCL2) Biomarker Activity (AID 2283073). Conditions: primary human keratinocytes with fibroblasts; actives raise or lower the signal. The essentials:
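Biomarker MCP-1 is measured by ELISA in primary human keratinocytes co-cultured with foreskin fibroblasts, 24 h after chemical treatment; DMSO serves as the negative control and activity baseline.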

Read-out in test [14]: Matrix Metallopeptidase 9 (MMP9), MMP9 (gene 4318)
The test can be described thus: BSK_KF3CT_MMP9: BioMAP Diversity Plus: KF3CT Assay for Matrix Metallopeptidase 9 (MMP9) Biomarker Activity (AID 2283074).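 For AC50: MMP9 protein level quantified by ELISA in the co-culture.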 Conditions: primary human keratinocytes with fibroblasts; actives raise or lower the signal. The essentials: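 MMP-9 quantified by ELISA after 24 h chemical treatment of primary human skin keratinocyte/fibroblast co-cultures; gain or loss fitted against DMSO, with parallel SRB staining (0.1% SRB, 560 nm) for overt cytotoxicity.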

Read-out in test [15]: CD40, CD40 (gene 958)
As to the kind of experiment: BSK_LPS_CD40: BioMAP Diversity Plus: LPS Assay for CD40 Biomarker Activity (AID 2283076). The note with it: primary human HUVEC with PBMC; actives raise or lower the signal. The essentials: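 Using a multiplexed primary human co-culture (umbilical vein endothelium plus PBMC), CD40 was read by ELISA 24 h after dosing, with cytotoxicity tracked by sulforhodamine B staining of parallel cultures and activity fitted bidirectionally versus DMSO.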

Read-out in test [16]: E-selectin (Homo sapiens) (UniProt P16581)
The test can be described thus: BSK_LPS_Eselectin: BioMAP Diversity Plus: LPS Assay for Eselectin Biomarker Activity (AID 2283077). The note with it: primary human HUVEC with PBMC; actives raise or lower the signal. The essentials:
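Dose chemical onto LPS-driven HUVEC/PBMC co-culture; after 24 h, run ELISA for E-selectin; fit up- and down-going responses relative to DMSO control.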

Read-out in test [17]: Interleukin-8 (IL8), CXCL8 (gene 3576)
As to the kind of experiment: BSK_LPS_IL8: BioMAP Diversity Plus: LPS Assay for Interleukin-8 (IL8) Biomarker Activity (AID 2283078). Conditions: primary human HUVEC with PBMC; actives raise or lower the signal. The essentials:
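In this LPS system, chemical-treated human umbilical vein endothelium/PBMC co-cultures were harvested at 24 h for IL-8 ELISA.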

Test [18] is described as follows: BSK_LPS_SRB: Viability Assessment in the BioMAP Diversity Plus: LPS Assay (AID 2283079).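 Note: total protein by sulforhodamine B absorbance as a cytotoxicity measure; measured one day after compound addition; fitted in both directions against DMSO so loss or gain of signal counts.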 The note with it: primary human HUVEC with PBMC. The method in brief: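 Cytotoxicity endpoint in human endothelial–PBMC co-culture: 24 h exposure, then SRB (0.1%) staining, 560 nm read.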
Read-out in test [19]: Transforming growth factor beta 1 (TGFb1), TGFB1 (gene 7040)
As to the kind of experiment: BSK_KF3CT_TGFb1: BioMAP Diversity Plus: KF3CT Assay for Transforming growth factor beta 1 (TGFb1) Biomarker Activity (AID 2283072). The note with it: primary human keratinocytes with fibroblasts; actives raise or lower the signal. The method in brief:
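ELISA quantifies TGF-b1 at 24 h post-dose in a primary human skin co-culture of keratinocytes and fibroblasts, with gain or loss judged against DMSO. Parallel SRB total-protein staining flags overt cytotoxicity.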

Read-out in test [20]: urokinase plasminogen activator (uPA), PLAU (gene 5328)
As to the kind of experiment: BSK_KF3CT_uPA: BioMAP Diversity Plus: KF3CT Assay for urokinase plasminogen activator (uPA) Biomarker Activity (AID 2283075). Conditions: primary human keratinocytes with fibroblasts; actives raise or lower the signal. The essentials:
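ELISA read-out of uPA 24 h after dosing human skin keratinocytes co-cultured with foreskin fibroblasts. Signal change fitted both ways relative to DMSO; sulforhodamine B on parallel cultures marks overt cytotoxicity.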

Molecules are shown by their SMILES. Values joined by “and” are separate entries in the source; they are usually repeats but may differ in a detail not shown here. Identical values can stand only once. The source holds several records for some structures; these can differ, active in one and inactive in another. Active and inactive are the calls of the source. Rule for the calls: active = hit-call score of the fitted dose curve at least 0.9, where 1 is the maximum; inactive = score below 0.9.

E-selectin (Homo sapiens), sequence (P16581 whole entry, looked up): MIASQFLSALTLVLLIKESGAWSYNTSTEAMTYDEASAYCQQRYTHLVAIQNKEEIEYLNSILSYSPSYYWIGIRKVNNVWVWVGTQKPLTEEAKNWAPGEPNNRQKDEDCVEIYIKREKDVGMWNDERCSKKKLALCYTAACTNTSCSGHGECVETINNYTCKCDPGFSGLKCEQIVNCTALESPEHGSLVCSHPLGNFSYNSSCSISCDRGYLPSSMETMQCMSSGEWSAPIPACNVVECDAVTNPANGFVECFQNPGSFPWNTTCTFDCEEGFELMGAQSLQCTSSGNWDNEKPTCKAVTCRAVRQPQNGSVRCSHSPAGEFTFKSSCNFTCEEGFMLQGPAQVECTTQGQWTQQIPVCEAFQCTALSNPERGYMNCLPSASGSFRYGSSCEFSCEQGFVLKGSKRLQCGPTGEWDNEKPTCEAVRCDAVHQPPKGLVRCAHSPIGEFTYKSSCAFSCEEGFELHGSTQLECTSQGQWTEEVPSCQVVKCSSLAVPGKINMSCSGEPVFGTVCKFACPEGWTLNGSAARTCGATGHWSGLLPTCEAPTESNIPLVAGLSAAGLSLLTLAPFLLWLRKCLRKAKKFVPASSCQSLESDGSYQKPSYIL

As to `FC1CC(F)(F)C(F)(F)C1(F)F` (centres undefined), the outcome in test [1], in [2], in [3], in test [4], in test [5] and in test [6] was inactive. For the same compound, the result in test [7], in [8], in [9], in test [10], in [11] and in test [12] was inactive. Also, the result in test [13], in test [14], in test [15], in test [16], in test [17] and in [18] was inactive. In test [2], the AC50 was 21.1 µM (active).

For `CCCCCCCCCCCCCCCC[N+](C)(C)Cc1ccccc1`, the AC50 in test [1] is 1.97 µM (active); in test [2], 5.13 µM (active); in test [3], 1.71 µM (active); in [4], 3.62 µM (active); in [5], 4.17 µM (active); in test [6] it was 1.91 µM (active). Also, the AC50 is 1.52 µM (active) in [7]; 6.06 µM (active) in test [8]; 3.64 µM (active) in [9]; 5.1 µM (active) in test [10]; 3.72 µM (active) in test [11]; 1.9 µM (active) in [12]. The AC50 is 1.02 µM (active) in test [19]; 3.15 µM (active) in test [13]; 1.76 µM (active) in [14]; 2.39 µM (active) in test [20]; 13 µM (active) in test [15]; 4.01 µM (active) in test [16]. For the same compound, the AC50 was 5.25 µM (active) in [17] and 5.2 µM (active) in test [18].

In the case of `C=CC(=O)OCC(F)(F)C(F)(F)C(F)(F)C(F)(F)COC(=O)C=C`, the AC50 was 5.29 µM (active) and 5.49 µM (active) in test [1]; 8.52 µM (active) and 8.25 µM (active) in test [2]; 8.88 µM (active) and 9.2 µM (active) in test [3]; 17.1 µM (active) and 17.3 µM (active) in test [5]; 3.41 µM (active) and 3.27 µM (active) in test [6]; 8.89 µM (active) and 8.86 µM (active) in test [7]. Moreover, the AC50 in test [9] was 19.3 µM (active) and 20.9 µM (active); in [10], 41.7 µM (active) and 43.2 µM (active); in [11] it was 18.6 µM (active) and 48.2 µM (active); in test [12], 25.7 µM (active) and 33.3 µM (active); in [13], 10.9 µM (active) and 15.4 µM (active); in [14] it was 30.9 µM (active) and 21.6 µM (active). Moreover, the AC50 in [15] was 12.2 µM (active) and 18.5 µM (active); in [16] it was 17.3 µM (active) and 17.6 µM (active); in test [17] it was 19.2 µM (active) and 16.7 µM (active); in test [18], 45.3 µM (active) and 43.4 µM (active).

For the compound `NC(=O)C(F)(F)C(F)(F)C(F)(F)C(F)(F)F`, the outcome in test [1], in test [2], in [3], in test [5], in test [6] and in test [7] was inactive. Also, the outcome in [9], in test [10], in test [11], in test [12], in test [13] and in [14] was inactive. The outcome in test [20], in test [15], in test [16], in test [17] and in test [18] was inactive.

Regarding `FC(F)(F)C(F)(F)C(F)(F)C(F)(F)C(F)(F)C(F)(F)CC1CO1` (centres undefined), the outcome in test [1], in test [2], in [3], in test [5], in test [6] and in test [7] was inactive. For the same compound, the result in [8], in [9], in test [10], in test [11], in test [12] and in test [13] was inactive. The result in [14], in test [15], in [16], in test [17] and in test [18] was inactive.

By AC50 is commonly meant the concentration at which the activity in the assay is half-maximal.
